Compound activity deposited in PubChem BioAssay by The Scripps Research Institute Molecular Screening Center.
Compounds with a hit are over-represented: about 2.6% of the library has one in this group of screens.
PKA-R2B activ: activators of PKA-R2B holoenzyme, primary screen, biochemical, fluorescence polarization, Cy5-IP20, human. cAMP-dependent protein kinase catalytic subunit beta (Homo sapiens) + cAMP-dependent …. PKA-R2B holoenzyme dissociation; R2B truncated from residue 108, S112A mutant; 0% DMSO only, 100% 113 µM cGMP. activation, % at 11.4 µM. hit rate 0.079% among 340,000. AID 504700, 2011;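 active = activation above a cutoff set at the mean over all compounds plus 3 SD, cut at about 18% in these data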;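 note: higher means more holoenzyme dissociation and a rise in polarization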
PAFAH2 inh: PAFAH2 enzyme inhibitors, primary screen, biochemical, fluorescence polarization, human | hit rate 0.99% among 340,000 | inhibition, % at 3.39 µM | recombinant PAFAH2, FP-rhodamine activity probe | Platelet-activating factor acetylhydrolase 2, cytoplasmic (Homo sapiens), Q99487;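 active = inhibition above the mean over all tested compounds plus 3 SD, cut at about 30% in these data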;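 note: inhibitors block probe labeling of enzyme so polarization drops; 0% = enzyme with DMSO and 100% = wells lacking PAFAH2 protein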
PAFAH1B3 FP inh: PAFAH1B3 enzyme inhibitors, primary screen, biochemical, fluorescence polarization, human; Platelet-activating factor acetylhydrolase IB subunit alpha1 (Homo sapiens), Q15102; recombinant PAFAH1B3, FP-rhodamine probe; inhibition, % at 3.39 µM; hit rate 0.28% among 340,000; AID 492972, 2010;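 active = inhibition above the screen-wide average of all tested compounds plus 3 SD, cut at about 25% in these data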;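 note: 0% = enzyme with DMSO only and 100% = wells lacking PAFAH1B3 protein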
PKA-R1A activ: activators of PKA-R1A holoenzyme, primary screen, biochemical, fluorescence polarization, Cy5-IP20, bovine R1A, mouse PKAc | cAMP-dependent protein kinase type I-alpha regulatory subunit (Bos taurus) + … | hit rate 0.083% among 340,000 | PKA-R1A dissociation; scaled: DMSO 0%, 113 µM cGMP 100% | AID 504707, 2011 | activation, % at 11.4 µM;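 active = percent activation above the mean of all tested compounds plus 3 SD, cut at about 19% in these data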;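 note: higher means more PKAc released from R1A so a rise in polarization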
PAFAH1B2 inh: PAFAH1B2 enzyme inhibitors, primary screen, biochemical, fluorescence polarization, human; Platelet-activating factor acetylhydrolase IB subunit alpha2 (Homo sapiens), P68402; recombinant PAFAH1B2, FP-rhodamine activity probe; inhibition, % at 3.39 µM; AID 492953, 2010; hit rate 1.2% among 340,000;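 active = inhibition above the mean of all tested compounds plus 3 SD, cut at about 24% in these data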;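 note: 0% = enzyme with DMSO and 100% = wells lacking PAFAH1B2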
Target sequence (P68402 whole entry, looked up): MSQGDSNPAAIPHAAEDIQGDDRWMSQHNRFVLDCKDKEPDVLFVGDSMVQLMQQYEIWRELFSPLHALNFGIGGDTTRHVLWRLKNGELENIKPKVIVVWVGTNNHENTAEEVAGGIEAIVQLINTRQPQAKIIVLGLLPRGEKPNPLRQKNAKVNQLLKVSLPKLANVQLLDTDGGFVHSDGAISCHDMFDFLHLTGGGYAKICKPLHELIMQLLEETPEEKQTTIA
pPAFAH inh: pPAFAH enzyme inhibitors, primary screen, biochemical, fluorescence polarization, human; recombinant pPAFAH, FP-rhodamine probe fluorescence polarization; inhibition, % at 3.39 µM; hit rate 1.5% among 330,000;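 active = inhibition above the mean inhibition across the screen plus 3 SD, cut at about 25% in these data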;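 note: inhibitors block binding of the rhodamine activity-based probe so polarization drops; 0% = enzyme with DMSO and 100% = wells lacking pPAFAH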
Target sequence (Q13093 whole entry, looked up): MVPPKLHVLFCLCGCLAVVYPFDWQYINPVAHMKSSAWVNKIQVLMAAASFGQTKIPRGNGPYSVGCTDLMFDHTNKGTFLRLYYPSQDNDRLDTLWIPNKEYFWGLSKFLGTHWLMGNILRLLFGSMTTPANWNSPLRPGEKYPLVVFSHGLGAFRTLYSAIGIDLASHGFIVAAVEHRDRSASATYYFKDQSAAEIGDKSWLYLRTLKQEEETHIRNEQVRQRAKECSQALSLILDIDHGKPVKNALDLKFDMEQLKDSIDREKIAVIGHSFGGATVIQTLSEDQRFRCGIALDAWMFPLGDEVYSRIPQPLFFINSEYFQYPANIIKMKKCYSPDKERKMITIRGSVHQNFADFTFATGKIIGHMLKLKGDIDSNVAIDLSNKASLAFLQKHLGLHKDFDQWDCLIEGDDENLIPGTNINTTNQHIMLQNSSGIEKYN
PAFAH2 FP conf: PAFAH2 enzyme inhibitors, confirmation, biochemical, fluorescence polarization, human | shares compounds with PAFAH2 inh | recombinant PAFAH2, FP-rhodamine activity probe | inhibition, % at 3.39 µM | hit rate 65% among 2,300;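 active = mean inhibition over three repeats above a set limit taken from the earlier primary screen, cut at about 30% in these data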;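 note: inhibitor blocks binding of rhodamine activity probe so polarization falls; 0% = enzyme with DMSO and 100% = wells lacking PAFAH2 protein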
* = called active by the depositor; nt = not tested or not shown.

SMILES | PKA-R2B activ | PAFAH2 inh | PAFAH1B3 FP inh | PKA-R1A activ | PAFAH1B2 inh | pPAFAH inh | PAFAH2 FP conf
O=C(Cc1ccc(-c2ccccc2)cc1)Nc1ncccc1O | 0 | 32* | 1 | 3 | 2 | 21 | 24
CCC(=O)Oc1ccc(NC(=O)c2ccc(S(=O)(=O)N3CCCC3)cc2)cc1 | -3 | nt | nt | -3 | nt | nt | nt
N#C/C(=C\c1ccc(OCc2cccc(C(=O)O)c2)cc1)C(=O)NCc1ccco1 | -8 | 37* | 13 | -9 | 12 | -3 | 28
CN(C(=O)c1cccc(NC(=O)Cc2ccc(NC(=O)C3CCCN(C(=O)C4CCCCC4)C3)cc2)c1)C1CCCCC1 (configuration not stated) | -11 | -4 | 11 | 1 | 3 | nt | nt
Nc1[nH]n2c(=O)cc(-c3ccccc3)nc2c1N=Nc1ccccc1 | -12 | 32* | 9 | -3 | 14 | 9 | 27
O=c1c2ccccc2nc2n1-c1ccccc1CCC2 | -6 | -7 | 4 | -10 | 2 | 0 | nt
Cc1ccc(C(=O)OCC(=O)Nc2ncc(Cl)cc2Cl)cc1NC(=O)c1ccco1 | -11 | 42* | 9 | -2 | 1 | 10 | 41*
O=C(CN1CCOCC1)Nc1ccc(NC(=O)c2ccccc2F)cc1 | 3 | -9 | -1 | -2 | -2 | 4 | nt
O=C(COC(=O)c1cc[n+]([O-])cc1)Nc1ccc(SC(F)F)cc1 | 0 | -5 | -10 | -8 | -2 | 10 | nt
O=C(OCCc1cc2ccccc2c(=O)o1)c1ccc(C(F)(F)F)cc1 | -1 | 2 | -5 | -2 | 6 | 4 | nt
COc1ccc(NC(=O)C(=O)NNC(=O)c2ccc(Cl)cc2Cl)cc1 | -5 | 4 | 5 | 10 | 3 | 4 | nt
Cc1ccnc(NC(=O)CCN2C(=O)c3ccccc3S2(=O)=O)n1 | 4 | -2 | 11 | 0 | 6 | nt | nt
O=C(COC(=O)/C=C/c1cccc(F)c1)Nc1cccc(S(=O)(=O)NC2=NCCCCC2)c1 | 2 | 39* | -1 | -7 | 4 | 2 | 16
O=C(COC(=O)C12CC3CC(CC(C3)C1)C2)NCc1ccccc1 | -6 | 29 | 7 | -6 | 6 | 3 | nt
COc1cc2c(cc1OC)[C@@H](NC(=O)CCc1ccccc1)[C@H](OCc1ccccc1)C2 | -5 | -2 | 8 | -7 | 4 | 8 | nt
O=C(N/C(=C\c1ccc(F)cc1)C(=O)N1CCOCC1)c1ccccc1 | -15 | 0 | 12 | -5 | 6 | -3 | nt
CN(C)C(=O)CCc1ccc2c3c([nH]c2c1)[C@]1(C)[C@@H](C(=O)N2CCOCC2)C[C@H](CC(=O)NC(C)(C)C)C(=O)N1CC3 | 1 | 1 | 8 | -2 | 3 | 6 | nt
Cc1cccc(C(=O)OCC(=O)NC23CC4CC(CC(C4)C2)C3)c1O | 0 | 59* | -4 | -6 | 11 | 5 | 46*
O=C(/C=C/c1ccccc1)OCCN=C1NS(=O)(=O)c2ccccc21 | 0 | 30* | 6 | -5 | 4 | 0 | 22
C=CCNC(=O)c1onc(CSc2ccccc2C)c1C(=O)O | -12 | 36* | 2 | 1 | 2 | 2 | 26
O=C(N/N=C/c1ccoc1)c1ccccc1Br | -3 | 1 | 6 | 0 | 0 | nt | nt
Cc1ccc(S(=O)(=O)NC(Cc2ccccc2)C(=O)NN)cc1 (configuration not stated) | -15 | 2 | 12 | -4 | 9 | -8 | nt
COc1ccc(O)c(/C=C(\C#N)C(=O)Nc2cccnc2)c1 | -9 | 0 | 10 | 0 | 2 | 5 | nt
COC(=O)[C@@H](Cc1ccccc1)NC(=O)[C@H]1CCC(=O)N1C(=O)OCc1ccccc1 | 7 | 41* | 5 | 0 | 1 | 4 | 28
C=CCN1C(=O)/C(=C2/Sc3ccccc3N2CCCS(=O)(=O)O)SC1=S | -12 | 34* | 16 | -11 | 14 | 25* | 22
SMILES | PKA-R2B activ | PAFAH2 inh | PAFAH1B3 FP inh | PKA-R1A activ | PAFAH1B2 inh | pPAFAH inh | PAFAH2 FP conf
O=C(COC(=O)c1ccc([N+](=O)[O-])s1)Nc1ccc(Cl)cn1 | -10 | 22 | 24 | -12 | 11 | 20 | nt
Cc1cc(C)cc(C(=O)OCC(=O)NC(=O)NC2CCCC2)c1 | -4 | 11 | 8 | -4 | 1 | 3 | nt
O=C(Nc1cc(Cl)ccc1O)C1CC(c2ccccc2Cl)=NO1 (configuration not stated) | 5 | 33* | -5 | -7 | -1 | nt | 22
Oc1ccccc1C=NN=Cc1c(O)ccc2ccccc12 | -5 | 2 | -2 | 4 | 1 | nt | nt
Cc1ccc(C(=O)OCC(=O)c2ccc(Br)cc2)cc1S(=O)(=O)N1CCOCC1 | 3 | 34* | 7 | -5 | 17 | nt | 19
CCS(=O)(=O)N1Cc2ccccc2CC1C(=O)Nc1nnc(SCc2c(Cl)cccc2Cl)s1 (configuration not stated) | -12 | 52* | -9 | -5 | 6 | 2 | 35*
Cc1cc(=O)[nH]c(SCc2cccc3ccccc23)n1 | -1 | 35* | 8 | -3 | 4 | 0 | 25
O=C(Nc1cccc(-c2csc(Nc3cccc(C(F)(F)F)c3)n2)c1)c1cc([N+](=O)[O-])cc(C(F)(F)F)c1 | 1 | 30* | 7 | -4 | -6 | 1 | -9
CC(=O)c1cccc(OCC(=O)Nc2cccc(C(=O)Nc3c(C)n(C)n(-c4ccccc4)c3=O)c2)c1 | -2 | 7 | 2 | 9 | 1 | 3 | nt
CCN(CC)S(=O)(=O)c1ccc(N2CCOCC2)c(NC(=O)Cc2cccc3ccccc23)c1 | -12 | 60* | 6 | -18 | -7 | 9 | 45*
O=C(O)CCCN1C(=O)/C(=C\C(Cl)=C\c2ccccc2)SC1=S | 4 | 61* | 8 | 1 | 4 | nt | 17
O=C(COC(=O)c1ccc2c(c1)OCCO2)Nc1cc(S(=O)(=O)N2CCOCC2)ccc1Cl | -2 | 64* | 3 | -9 | 2 | 4 | 44*
O=c1oc(-c2cccs2)nc2sc3c(c12)CCCCC3 | -8 | 17 | 13 | 1 | 10 | -6 | nt
